In PubChem BioAssay (NCI) one finds growth data, which are given here for 13 compounds.

Among the test systems are NCI-H23 lung; NCI-H226 lung; NCI-H322M lung; HOP-62 NSCLC; NCI-H460 lung; HOP-92 NSCLC; NCI-H522 lung; A549/ATCC NSCLC; 786-0 renal; COLO 205 colon.
What all share (experiment): NCI-60 one-dose screen, 48 h (100 = growth as untreated, 0 = no growth, -100 = all killed)
Holding throughout (conditions): 10 µM unless noted

About 83,000 compounds went through this panel and 20% of them were active in at least one assay; those are over-represented in the sample as a whole.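 Cell lines were cultured in 96-well plates, exposed to a single compound concentration, and assessed for percent growth 48 hours later.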 Unmarked numbers belong to inactive results. The source made the active and inactive calls. How the source made its calls: active means growth percent below 10; inactive means the rest.

Turning to `O=C(/C=C/c1ccccc1)n1c(-c2ccc(Cl)cc2)nc2ccccc21`, the growth in the test with NCI-H23 lung was -24.5% (active); in the test with NCI-H226 lung it was -55.3% (active); in the test on NCI-H322M lung it was 45%; in the test with HOP-62 NSCLC it was -48.8% (active); in the test on NCI-H460 lung it was 0.538% (active); in the test with HOP-92 NSCLC, -39.4% (active). Moreover, the growth in the test on NCI-H522 lung is -72.4% (active); in the test on A549/ATCC NSCLC, -4.99% (active); in the test on 786-0 renal it was -17.7% (active); in the test with COLO 205 colon, -60.8% (active).
With `CC(=O)n1cc([C@H]2CC[C@H](c3cn(C(C)=O)c4ccccc34)c3c2[nH]c2ccccc32)c2ccccc21`, the growth in the test on NCI-H23 lung was 75.7%; in the test on NCI-H226 lung, 89.4%; in the test on NCI-H322M lung it was 77.6%; with HOP-62 NSCLC it was 70.7%; in the test with NCI-H460 lung, 90.4%; with HOP-92 NSCLC it was 85.3%. In addition, the growth in the test on NCI-H522 lung was 65.1%; with A549/ATCC NSCLC, 70%; with 786-0 renal, 93.5%; in the test with COLO 205 colon, 94.5%.
In the case of `CCCS(=O)(=O)c1nc(NC2CC2)cc(-c2ccc3c(ccn3C3CC(C)(C)NC(C)(C)C3)c2)n1`, the growth was 10% in the test on NCI-H23 lung; -63% (active) with NCI-H226 lung; 32.5% in the test on NCI-H322M lung; 7.4% (active) with HOP-62 NSCLC; -74.1% (active) in the test with NCI-H460 lung; 87.6% in the test on HOP-92 NSCLC. Besides, the growth is -64.1% (active) in the test on NCI-H522 lung, -61.4% (active) with A549/ATCC NSCLC, -87.3% (active) in the test with 786-0 renal and -48.8% (active) in the test with COLO 205 colon.
`C[C@]12CC[C@@H]3c4cc(O)c(O)cc4CC[C@H]3[C@@H]1CC[C@@H]2O`: the growth is 64.5% in the test with NCI-H23 lung; 97.8% in the test with NCI-H226 lung; 60.6% with NCI-H322M lung; 44.4% in the test with HOP-62 NSCLC; 29.5% with NCI-H460 lung; 18.1% with HOP-92 NSCLC. For the same compound, the growth in the test on NCI-H522 lung is -8.58% (active); in the test with A549/ATCC NSCLC, 43.3%; with 786-0 renal, 43%; with COLO 205 colon, 115%.
`CC(=O)Nc1ccc2c(c1)/C(=C\C=C/c1ccc([N+](C)(C)C)cc1)c1ccccc1-2`: the growth in the test on NCI-H23 lung is 54.5%; in the test on NCI-H226 lung it was 57.9%; in the test on NCI-H322M lung, 50.1%; with HOP-62 NSCLC, 18.4%; in the test on NCI-H460 lung, 73.4%; with HOP-92 NSCLC, 52%. For the same compound, the growth with NCI-H522 lung was 18.1%; with A549/ATCC NSCLC, 43.2%; in the test on 786-0 renal, 55.4%; in the test with COLO 205 colon it was 58.1%.
Turning to `COc1ccc(/C=C2\CCCC3=C2NC(C)=NC3c2ccc(OC)c(OC)c2)cc1OC` (stereo not given), the growth in the test with NCI-H23 lung is 29.1%; in the test with NCI-H226 lung, -22.4% (active); in the test with NCI-H322M lung, 47.4%; in the test on HOP-62 NSCLC it was 32.1%; with NCI-H460 lung it was 0.649% (active); with HOP-92 NSCLC, 30.1%. The growth in the test on NCI-H522 lung is -7.42% (active); with A549/ATCC NSCLC, 18%; in the test with 786-0 renal, 9.19% (active); in the test with COLO 205 colon, -29.8% (active).
`Cc1cc(C)c2c(=O)[nH]c(SCC(=O)Nc3cccc(S(=O)(=O)N(C)C)c3)nc2n1`: the growth is 104% in the test on NCI-H23 lung; 91.9% with NCI-H226 lung; 122% in the test with NCI-H322M lung; 97.8% with HOP-62 NSCLC; 107% in the test with NCI-H460 lung; 88.3% in the test with HOP-92 NSCLC. Also, the growth with NCI-H522 lung is 96.3%; in the test with A549/ATCC NSCLC it was 95%; in the test with 786-0 renal, 93.2%; in the test on COLO 205 colon, 90.9%.
For `CN1C(=O)[C@H]2c3c1cccc3[C@@]13NC(=O)O[C@H]1[C@H](CCC3(C)C)C2(C)C`, the growth with NCI-H23 lung is 103%; in the test with NCI-H226 lung, 95.2%; in the test on NCI-H322M lung, 108%; in the test on HOP-62 NSCLC, 96%; in the test with NCI-H460 lung, 105%; with HOP-92 NSCLC, 81.9%. Also, the growth in the test with NCI-H522 lung is 92.6%; in the test on A549/ATCC NSCLC, 93.7%; with 786-0 renal, 96.6%; in the test on COLO 205 colon it was 107%.
On to `C=C1C(=O)O[C@H]2[C@H]1CC/C(Cn1cc(-c3ccc(N)cc3)nn1)=C\CC[C@@]1(C)O[C@@H]21`, for which the growth in the test with NCI-H23 lung was 22.3%; in the test on NCI-H226 lung, -14.3% (active); in the test on NCI-H322M lung, 78.9%; in the test on HOP-62 NSCLC, 51.4%; in the test on NCI-H460 lung, 74%; in the test on HOP-92 NSCLC, -44.3% (active). The growth is -73.2% (active) in the test on NCI-H522 lung, 48.6% in the test on A549/ATCC NSCLC, -61.3% (active) with 786-0 renal and -63.5% (active) in the test on COLO 205 colon.
Consider `Cc1sc(N=Nc2ccc(N(C)C)cc2)[n+]([O-])c1C`, for which the growth is 98.4% in the test on NCI-H23 lung; 92.6% in the test on NCI-H226 lung; 94.5% with NCI-H322M lung; 106% in the test with HOP-62 NSCLC; 99.3% in the test on NCI-H460 lung; 74.7% in the test on HOP-92 NSCLC. The growth in the test on NCI-H522 lung is 98.4%; with A549/ATCC NSCLC, 100%; in the test on 786-0 renal, 103%; with COLO 205 colon, 104%.
As for `O=P([O-])(O)OP(=O)([O-])O.[NH-][C@H]1CCCC[C@@H]1[NH-].[OH-].[OH-].[Pt+4]`, the growth in the test with NCI-H23 lung was 102%; in the test with NCI-H226 lung, 108%; with NCI-H322M lung, 115%; with HOP-62 NSCLC, 111%; in the test on NCI-H460 lung it was 106%; with HOP-92 NSCLC it was 114%. Also, the growth in the test on NCI-H522 lung was 93.4%; in the test with A549/ATCC NSCLC, 92.1%; with 786-0 renal it was 107%; in the test with COLO 205 colon, 110%.
Regarding `CCN(C(=O)c1cc2ccccc2[nH]1)[C@H]1CCC[C@@H](NCc2ccc(OC)cc2)C1`, the growth was 89.8% with NCI-H23 lung; 107% in the test with NCI-H226 lung; 76.1% with NCI-H322M lung; 86.2% with HOP-62 NSCLC; 103% in the test on NCI-H460 lung; 81% in the test on HOP-92 NSCLC. For the same compound, the growth in the test on NCI-H522 lung is 95.6%; with A549/ATCC NSCLC it was 98.7%; with 786-0 renal it was 97%; in the test with COLO 205 colon it was 87.6%.
As for `C=CCOc1cccc(/C=C/C(=O)c2sc(Nc3cccnc3)nc2C)c1`, the growth in the test on NCI-H23 lung was 94.1%; in the test on NCI-H226 lung, 86.1%; in the test with NCI-H322M lung, 77.6%; in the test on HOP-62 NSCLC, 68.2%; in the test with NCI-H460 lung it was 81.2%; in the test with HOP-92 NSCLC, 74.7%. In addition, the growth in the test on NCI-H522 lung was 65.9%; in the test with A549/ATCC NSCLC, 70.9%; in the test with 786-0 renal, 51.7%; with COLO 205 colon, 91.3%.
